The values that follow come from the supplement of paper PMC9135407.

The structures appear in SMILES notation. “And” between values parts separate entries of the source, which are not always exact repeats. Equal entries are not always repeated. Structures can show the parent of a compound that is named as a salt. Out of some 5,800 compounds screened, about 620 (11%) showed activity. This is one part of a sample in which actives are shown more often than they occur. A number with no mark means an inactive call.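 Rule for the calls: active = score above a cut-off or among the top three wells of a plate; in these data no inactive exceeds 0.85.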

The experiment has as its system primary human hepatic stellate cells (donor 1). The experiment is described as follows: scaled lipid accumulation score (0 = DMSO-like, 1 = nortriptyline-like); higher = stronger HSC inactivation (lipid re-accumulation), active = hit call of the paper. The settings on record: 48 h.
The mark [1] stands for this setting: library stock concentration: 3.33 mM.
The mark [2] stands for this setting: library stock concentration: 10 mM.
The mark [3] stands for this setting: library stock concentration: 1 mM.
Where [4] appears, read: library stock concentration: 100 uM.
[5] abbreviates: library stock concentration: 80 uM.
[6] abbreviates: library stock concentration: 400 uM.
Setting [7] is: library stock concentration: 2 mM.
Setting [8] is: library stock concentration: 6.8 mM.
Setting [9] is: library stock concentration: 4.9 mM.

Turning to `CS(=O)(=O)c1ccc([C@H](O)[C@@H](COC(=O)CN)NC(=O)C(Cl)Cl)cc1` [Thiamphenicol glycinate], the “scaled lipid accumulation score” value (library stock concentration: 4.8 mM) was 0.01.

For the compound `O=C(O)Cn1nnc(-c2cc(N3CCC(Oc4cc(F)ccc4Br)CC3)no2)n1`, the “scaled lipid accumulation score” value under setting [1] is ≤ 0 and the “scaled lipid accumulation score” value under setting [2] is ≤ 0.

For the compound `CCCCC[C@H](O)/C=C/[C@@H]1[C@@H](C/C=C\CCCC(=O)N(CC)CC)[C@@H](O)C[C@H]1O` [Prostaglandin F2.alpha. diethyl amide], under setting [3], the “scaled lipid accumulation score” value is ≤ 0.

Regarding `CCc1cccc(N(C)C(=N)Nc2cccc3ccccc23)c1.Cl`, the “scaled lipid accumulation score” value under setting [2] was 0.912 (active).

With `CC1CCC(C(C)C)C(O)C1` (stereo not drawn) [Menthol(-)], the “scaled lipid accumulation score” value under setting [2] was ≤ -0.027.

With `CC1(C)CC(=O)C(C2C3=C(CC(C)(C)CC3=O)Oc3ccccc32)C(=O)C1` (stereo not given), the “scaled lipid accumulation score” value under setting [2] was ≤ -0.002.

Regarding `CCCCCC1OC1C/C=C\C/C=C\C/C=C\CCCC(=O)O` (stereo not given), the “scaled lipid accumulation score” value under setting [4] is ≤ -0.021.

`CC(=O)c1cnc2ccc(-c3cc(Cl)c(O)c(Cl)c3)nc2c1N[C@H]1CC[C@H](CN(C)C)CC1.Cl`: under setting [2], the “scaled lipid accumulation score” value is 0.872 (active).

For `CC(=O)c1cnc2ccc(-c3cc(Cl)c(O)c(Cl)c3)nc2c1N[C@H]1CC[C@H](CN(C)C)CC1`, the “scaled lipid accumulation score” value reads like this: under setting [5], 0.258; under setting [6], 0.847; under setting [7], 0.765.

With `CCN(CC)CCNC(C(=O)OCCC(C)C)c1ccccc1` (stereo not given), under setting [2], the “scaled lipid accumulation score” value is 0.521.

In the case of `Cc1ccc(C(=O)NCCCCCC(=O)Nc2ccccc2N)cc1`, the “scaled lipid accumulation score” value reads like this: under setting [1], ≤ -0.009; under setting [2], 0.662.

Consider `c1ccc2c3c([nH]c2c1)C1C2CCC(C4CCCNC42)N1CC3` (stereo not given) [Nitrarine dihydrochloride], for which the “scaled lipid accumulation score” value was ≤ 0.

On to `CCCNC(=O)[C@H]1O[C@@H]1C(=O)N[C@H](C(=O)N1CCC[C@H]1C(=O)OC)C(C)CC` (stereo not given in full), for which the “scaled lipid accumulation score” value (library stock concentration: 12.6 mM) is 0.868 (active).

With `CCOC(=O)[C@H](CCc1ccccc1)N[C@@H](C)C(=O)N1CCC[C@H]1C(=O)O` [Enalapril Maleate], the “scaled lipid accumulation score” value is, setting by setting: under setting [1], 0.026; under setting [2], ≤ 0.

For `CCOC(=O)[C@H](CCc1ccccc1)N[C@@H](C)C(=O)N1CCC[C@H]1C(=O)O` [Enalapril maleate], the “scaled lipid accumulation score” value is ≤ 0. The “scaled lipid accumulation score” value under setting [2] was ≤ 0.

As to `C[C@H](CS)C(=O)N1CCC[C@H]1C(=O)O` [Captopril], the “scaled lipid accumulation score” value is 0.036. Moreover, under setting [1], the “scaled lipid accumulation score” value was ≤ 0. Also, the “scaled lipid accumulation score” value (library stock concentration: 9.2 mM) is ≤ -0.006 and ≤ 0. Further, under setting [2], the “scaled lipid accumulation score” value was ≤ 0.

On to `C[C@H](CS)C(=O)N1CCC[C@H]1C(=O)O`, for which the “scaled lipid accumulation score” value under setting [2] is ≤ 0.

With `CCOC(=O)[C@H](CCc1ccccc1)N[C@@H](C)C(=O)N1CCC[C@H]1C(=O)O` [Enalapril], the “scaled lipid accumulation score” value (library stock concentration: 5.3 mM) was ≤ 0.

With `CCOC(=O)[C@H](CCc1ccccc1)N[C@@H](C)C(=O)N1CCC[C@H]1C(=O)O`, the “scaled lipid accumulation score” value under setting [2] was ≤ 0.

As to `O=C(O)/C(=C\c1c(C(=O)O)[nH]c2cc(Cl)cc(Cl)c12)c1ccccc1`, the “scaled lipid accumulation score” value under setting [2] was 0.017.

On to `N[C@H](C(=O)O)[C@H](Cc1ccccc1)C(=O)O` [L-Beta-threo-benzyl-aspartate], for which the “scaled lipid accumulation score” value under setting [2] was ≤ 0.

For the compound `CC(C)NCC(O)COc1cccc2ccccc12` (stereo not given), the “scaled lipid accumulation score” value under setting [2] is 0.847.

As to `CC(C)NCC(O)COc1cccc2ccccc12` (racemic) [Propranolol hydrochloride (+/-)], the “scaled lipid accumulation score” value under setting [8] was 0.363 and the “scaled lipid accumulation score” value under setting [2] was 0.457.

In the case of `CC(C)NCC(O)COc1cccc2ccccc12.Cl` (stereo not given), the “scaled lipid accumulation score” value under setting [2] is 0.882 (active).

For the compound `CC(C)NC[C@H](O)COc1cccc2ccccc12` [(S)-(-)-Propranolol hydrochloride], the “scaled lipid accumulation score” value under setting [2] was 0.518.

Consider `CC(C)NC[C@@H](O)COc1cccc2ccccc12` [Dexpropranolol hydrochloride], for which the “scaled lipid accumulation score” value under setting [8] was 0.521 and the “scaled lipid accumulation score” value under setting [2] is ≤ 0.

On to `CC(C)NCC(O)COc1cccc2ccccc12` (stereo not given) [Propranolol hydrochloride], for which the “scaled lipid accumulation score” value is 0.378. Under setting [2], the “scaled lipid accumulation score” value was 0.74.

With `CC(C)NC[C@H](O)COc1cccc2ccccc12` [(S)-propranolol hydrochloride], the “scaled lipid accumulation score” value was 0.444.

As to `CC(C)NC[C@H](O)COc1cccc2ccccc12` [(S)-Propranolol hydrochloride], under setting [2], the “scaled lipid accumulation score” value is 0.445.

As to `CC(C)NCC(O)COc1cccc2ccccc12` (stereo not given) [Propranolol HCl], the “scaled lipid accumulation score” value runs as follows: under setting [1], ≤ 0; under setting [2], 0.555.

Consider `CC(C)NC[C@@H](O)COc1cccc2ccccc12` [(R)-Propranolol hydrochloride], for which the “scaled lipid accumulation score” value was 0.415.

For the compound `CC(C)NC[C@H](O)COc1cccc2ccccc12.Cl`, the “scaled lipid accumulation score” value (library stock concentration: 16.9 mM) was 1.02 (active).

Take `CC(C)NC[C@@H](O)COc1cccc2ccccc12` [(R)-(+)-Propranolol hydrochloride]: the “scaled lipid accumulation score” value under setting [2] is 0.656.

Regarding `CC(C)NCC(O)COc1cccc2ccccc12` (stereo not given) [Propranolol], the “scaled lipid accumulation score” value (library stock concentration: 7.7 mM) was 0.676.

Consider `CCCOc1ccc(/C=C2/SC(=O)NC2=O)cc1` [PIM1/2 Kinase Inhibitor VI], for which the “scaled lipid accumulation score” value under setting [1] is 0.001.

Consider `C=CCn1c(=O)n([C@@H]2O[C@H](CO)[C@@H](O)[C@H]2O)c2nc(N)[nH]c(=O)c21`, for which the “scaled lipid accumulation score” value under setting [2] was 0.047.

In the case of `CCCCC(C)(C)[C@H](O)/C=C/[C@@H]1[C@@H](C/C=C\CCCC(=O)O)[C@H](O)C[C@H]1O` [16,16-dimethyl Prostaglandin F2.beta.], the “scaled lipid accumulation score” value under setting [3] was ≤ 0.

In the case of `CCCCCC=CCC=CC=CC=CC(SCC(NC(C)=O)C(=O)O)C(O)CCCC(=O)O` (stereo not given) [N-Acetyl-leukotriene E4], the “scaled lipid accumulation score” value under setting [4] is 0.032.

On to `c1ccc(N2CCN(Cc3nc4ccccc4[nH]3)CC2)nc1` [ABT 724 trihydrochloride], for which, under setting [2], the “scaled lipid accumulation score” value is ≤ -0.001.

As for `O=C(O)CCc1nc2ccccc2[nH]1`, the “scaled lipid accumulation score” value under setting [2] was 0.2.

On to `O=c1c2sc(-c3ccc(F)cc3)cc2ncn1Cc1nc2ccccc2[nH]1`, for which, under setting [2], the “scaled lipid accumulation score” value is 0.756 (active).

Regarding `CCCCCCCCCCCCCCCCOP(=O)([O-])OCC[N+](C)(C)C` [Miltefosine], the “scaled lipid accumulation score” value under setting [3] is ≤ 0, the “scaled lipid accumulation score” value under setting [9] is ≤ -0.006 and the “scaled lipid accumulation score” value under setting [2] was 0.007.

In the case of `O=C(NCc1cccc(O)c1)Nc1nc(-c2ccncc2)cs1` [listing 1 of 2 here], the “scaled lipid accumulation score” value under setting [1] is 0.56.

For `O=C(NCc1cccc(O)c1)Nc1nc(-c2ccncc2)cs1` [listing 2 of 2 here], under setting [2], the “scaled lipid accumulation score” value is 1.02 (active).

As for `O=C(NCc1ccccc1)c1csc(Nc2ccncn2)n1` [Thiazovivin], the “scaled lipid accumulation score” value under setting [1] is ≤ 0 and the “scaled lipid accumulation score” value under setting [2] was 0.14.

Turning to `Cc1nnc(C(C)C)n1C1C[C@H]2CC[C@@H](C1)N2CC[C@H](NC(=O)C1CCC(F)(F)CC1)c1ccccc1` (stereo in doubt) [Maraviroc], the “scaled lipid accumulation score” value by setting is: under setting [1], ≤ 0; under setting [2], ≤ 0.

For `COc1ccc(/C=C/c2cc(Cl)cc(Cl)c2)cc1`, the “scaled lipid accumulation score” value under setting [3] was ≤ 0.

Turning to `CCCCCCCCCCCCCCCNC(=O)C1CCCCC1` [N-Cyclohexanecarbonylpentadecylamine], the “scaled lipid accumulation score” value under setting [3] is ≤ 0.

In the case of `CCN(CC)CCCN(c1ccccc1)C1Cc2ccccc2C1` [Aprindine hydrochloride], the “scaled lipid accumulation score” value under setting [2] was 0.262.

In the case of `O=C(O)CCC/C=C\C[C@@H]1[C@@H](/C=C/[C@H](O)C2Cc3ccccc3C2)[C@@H](F)C[C@@H]1O`, under setting [2], the “scaled lipid accumulation score” value was ≤ -0.07.

Consider `CC1(C)CC(=O)c2c(C(F)(F)F)nn(-c3ccc(C(N)=O)c(N[C@H]4CC[C@H](OC(=O)CN)CC4)c3)c2C1` [listing 1 of 2 here], for which the “scaled lipid accumulation score” value under setting [1] is 0.77.

On to `CC1(C)CC(=O)c2c(C(F)(F)F)nn(-c3ccc(C(N)=O)c(N[C@H]4CC[C@H](OC(=O)CN)CC4)c3)c2C1` [listing 2 of 2 here], for which the “scaled lipid accumulation score” value under setting [2] was 1.05 (active).

On to `CC1(C)CC(=O)c2c(C(F)(F)F)nn(-c3ccc(C(N)=O)c(N[C@H]4CC[C@H](O)CC4)c3)c2C1`, for which the “scaled lipid accumulation score” value under setting [1] was 0.635 and the “scaled lipid accumulation score” value under setting [2] was 0.742.

`c1ccc(COCCCc2c[nH]cn2)cc1` [Proxyfan Oxalate]: the “scaled lipid accumulation score” value under setting [2] was ≤ 0.

As for `CC(C)(S)C(N)C(=O)O` (racemic), under setting [2], the “scaled lipid accumulation score” value was ≤ 0.

`Cc1cc(Nc2cc(N3CCN(C)CC3)nc(Sc3ccc(NC(=O)C4CC4)cc3)n2)n[nH]1`: the “scaled lipid accumulation score” value is 0.003 under setting [5], 0.063 under setting [6], 0.248 under setting [7] and 0.47 under setting [2].

Regarding `Cc1cc(Nc2cc(N3CCN(C)CC3)nc(Sc3ccc(NC(=O)C4CC4)cc3)n2)n[nH]1` [Tozasertib (VX-680, MK-0457) (10 mM)], the “scaled lipid accumulation score” value under setting [2] was 0.456.

With `Cc1cc(Nc2cc(N3CCN(C)CC3)nc(Sc3ccc(NC(=O)C4CC4)cc3)n2)n[nH]1` [VX-680 (Tozasertib, MK-0457)], the “scaled lipid accumulation score” value was 0.193 under setting [1] and 0.038 under setting [2].

As to `Cc1cc(Nc2cc(N3CCN(C)CC3)nc(Sc3ccc(NC(=O)C4CC4)cc3)n2)n[nH]1` [Tozasertib (VX-680, MK-0457) (0.4 mM)], the “scaled lipid accumulation score” value under setting [6] is ≤ -0.005.

For the compound `Cc1cc(Nc2cc(N3CCN(C)CC3)nc(/C=C/c3ccccc3)n2)n[nH]1`, the “scaled lipid accumulation score” value under setting [2] is 0.603.

For the compound `Cc1cc(Nc2cc(N3CCN(C)CC3)nc(Sc3ccc(NC(=O)C4CC4)cc3)n2)n[nH]1` [Tozasertib (VX-680, MK-0457) (2 mM)], the “scaled lipid accumulation score” value under setting [7] was ≤ -0.005.

As for `Cc1cc(Nc2cc(N3CCN(C)CC3)nc(C=Cc3ccccc3)n2)n[nH]1`, the “scaled lipid accumulation score” value under setting [1] is 1.06 (active).

Consider `Cn1cc(-c2cnn3c(N)c(Br)c([C@@H]4CCCNC4)nc23)cn1`, for which the “scaled lipid accumulation score” value reads like this: under setting [1], ≤ 0; under setting [2], 0.521.

Regarding `CCCCCCCCCCCCCCCC(=O)N[C@H](CN1CCOCC1)[C@H](O)c1ccccc1` (racemic), under setting [3], the “scaled lipid accumulation score” value was ≤ -0.021.

Regarding `CCCCC[C@H](O)/C=C/[C@H]1[C@H](O)CC(=O)[C@@H]1CCCCCCCO` [Prostaglandin E1 Alcohol], under setting [3], the “scaled lipid accumulation score” value is 0.129.

With `O=C1C(c2ccccc2)N(c2ccc(Br)cc2)C(=O)N1c1ccc(Br)cc1` (stereo not given), the “scaled lipid accumulation score” value under setting [3] was ≤ 0.

For `CC[C@H](C)C(=O)O[C@H]1C[C@H](O)C=C2C=C[C@H](C)[C@H](CC[C@@H]3C[C@@H](O)CC(=O)O3)[C@H]21` [Pravastatin lactone], the “scaled lipid accumulation score” value under setting [9] was ≤ 0.
